An excerpt weighted towards active compounds, which were near 7.3% of everything screened.
ELG1 genotoxic = induces genotoxicity in HEK293T cells with luciferase-tagged ELG1; HEK293T ELG1-luciferase reporter, luminescence, 16 h; actives 1.3% (n = 330,000); Potency, µM (titrated, usually from 46 µM), for inactives: at the highest dose activity change, positive = activation, actives largely listed as activators; also: % of control where 0% means no effect; nearly all actives have a fitted effect of over 60% in size
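DMSO vehicle served as control against compound-treated ELG1-luciferase HEK293T cells; exposure lasted 16 hr at 37 °C and 5% CO2, followed by ONE-Glo luminescence detection after 30 min.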
NPC1 promoter act = NPC1 promoter activation | Huh7 NPC1 promoter luciferase reporter, 24 h | Potency, µM (doses to about 9.22 µM), for the others: at the top dose activation, actives largely listed as activators | actives 2.4% (n = 320,000) | AID 485313; also: % of control where 0% means no effect; nearly all actives have a fitted effect of over 60% in size
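Stable NPC1-promoter luciferase Huh7 line; cpd (DMSO) 24 h, 37 °C, 5% CO2; Amplite luciferase reagent 10 min RT; luminescence readout. qHTS format.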
FLuc modulator = counter-screen for miR-21 project: firefly luciferase inhibitors or activators; purified FLuc, Km substrates, luminescence inhibition; Potency, µM (series often up to 57.5 µM), without a hit: top-dose activity change, negative = inhibition, most hits filed as inhibitors; actives 6.9% (n = 360,000); AID 588342;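 also: plate controls were vehicle for no effect and reference inhibitor for full effect; nearly all actives have a fitted effect of over 55% in size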
Target sequence (P08659 whole entry, looked up): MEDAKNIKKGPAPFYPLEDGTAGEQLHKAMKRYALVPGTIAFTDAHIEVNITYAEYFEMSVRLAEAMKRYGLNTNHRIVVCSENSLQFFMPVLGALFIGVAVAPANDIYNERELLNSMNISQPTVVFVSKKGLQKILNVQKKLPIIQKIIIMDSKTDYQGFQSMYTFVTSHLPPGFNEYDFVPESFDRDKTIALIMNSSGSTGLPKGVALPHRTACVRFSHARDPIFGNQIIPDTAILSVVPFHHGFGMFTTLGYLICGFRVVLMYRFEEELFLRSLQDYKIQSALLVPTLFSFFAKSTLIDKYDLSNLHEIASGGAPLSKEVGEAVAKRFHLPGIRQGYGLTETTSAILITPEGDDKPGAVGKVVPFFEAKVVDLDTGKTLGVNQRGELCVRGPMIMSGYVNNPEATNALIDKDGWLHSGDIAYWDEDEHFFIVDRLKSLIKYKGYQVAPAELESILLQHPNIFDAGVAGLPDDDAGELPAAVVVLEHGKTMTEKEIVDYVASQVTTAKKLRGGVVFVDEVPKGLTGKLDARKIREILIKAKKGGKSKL
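Biochemical qHTS of compounds, final roughly 60 µM downward over six points, against 10 nM purified firefly luciferase using Km concentrations of substrates (10 uM D-luciferin, 10 uM ATP) in Tris acetate pH 7.5 buffer; luminescence output.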
KinaseGlo FLuc = counter-screen: inhibitors of Kinase-Glo firefly luciferase; Potency, µM (series often up to 38.3 µM), inactives show at the highest dose activity change, negative = inhibition, actives largely listed as inhibitors; actives 0.28% (n = 200,000); Kinase-Glo luciferase, ATP luminescence, 8 min; Q27757; AID 1379; also: % is scaled to controls: 0 for no effect and ±100 for the full control effect; nearly all actives have a fitted effect of over 60% in size
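Compound is pinned into ATP-containing buffer (10 uM ATP, imidazole pH 7.2, 7 mM MgCl2). Kinase-Glo luciferase reagent is then added. Light output is recorded following an 8-min room-temperature incubation.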
Rab9 promoter act = activators of Rab9 promoter; Huh7 Rab9 promoter-luciferase reporter, luminescence, 24 h; Potency, µM (series often up to 9.22 µM), inactives show at the highest dose activation, negative = inhibition, actives largely listed as activators; actives 2.8% (n = 320,000); AID 485297; also: % of control where 0% means no effect; nearly all actives have a fitted effect of over 60% in size
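Cells were plated at 1500 per well in reduced-serum medium with 10% FBS and left 2 h. Compound in DMSO was then added for 24 h at 37 °C. Reporter signal was read by luminescence after 10 min with luciferase detection reagent.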
SMN2 splice enh = SMN2 splice variant enhancement; actives 2.8% (n = 210,000); HEK293 SMN2-luciferase splicing reporter, luminescence, 30-36 h; Potency, µM (top dose mostly 46.1 µM), without a hit: at the top dose activity change, positive = activation, most hits filed as activators; AID 1458; also: % of control where 0% means no effect; nearly all actives have a fitted effect of over 55% in size
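qHTS luciferase splicing reporter: luminescence rises when SMN2 exon 7 is included in transfected HEK293 cells. Compound exposure lasted 30-36 h at 37C, with 4.5 mM final sodium butyrate as control, followed by a ONE-Glo read.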
* hit, by the source's call; ? = inconclusive; . = no result shown; [ ] = another dose, or the depositor's remark. Calls follow the shape of the dose curve; as a rule, active = well fitted curve in the direction sought with a large enough effect; inconclusive = small, poorly fitted or top-dose-only effect, or another doubt; inactive = no such curve, though single readings can be large; an effect the other way counts as inactive or inconclusive. Potency is read from the fitted curve at half-maximal effect.

SMILES	ELG1 genotoxic	NPC1 promoter act	FLuc modulator	KinaseGlo FLuc	Rab9 promoter act	SMN2 splice enh
Cc1ccc(-c2cc(C(=O)N/N=C/c3ccccc3O)n[nH]2)o1	?	2.5%	?	.	-1.2%	.
O=C(COc1ccc(Cl)cc1Cl)NNC(=O)c1cccnc1	15.3%	4.5%	5.36µM*	.	8.5%	.
COc1cc([C@H]2c3cc4c(cc3[C@@H](O[C@H]3O[C@H]5CO[C@@H](C)O[C@H]5[C@@H](O)[C@@H]3O)[C@@H]3COC(=O)[C@H]23)OCO4)cc(OC)c1O	.	.	.	0.9%[17.1 µM]	.	-83.2%[20.6 µM]
CCOC(=O)c1cccc(NC(=O)COc2ccc3c(C)cc(=O)oc3c2)c1	.	.	-3.2%	.	.	-27.6%
COc1cc(/C=C(/C#N)c2nc3ccccc3[nH]2)ccc1Oc1ncccc1[N+](=O)[O-]	14.8%	1.4%	-15.9%	-0.8%	6.6%	1.6%
C/C=C\C[C@H](C)[C@H](O)[C@H]1C(=O)N[C@@H](CC)C(=O)N(C)CC(=O)N(C)[C@@H](CC(C)C)C(=O)N[C@@H](C(C)C)C(=O)N(C)[C@@H](CC(C)C)C(=O)N[C@@H](C)C(=O)N[C@@H](C)C(=O)N(C)[C@@H](CC(C)C)C(=O)N(C)[C@@H](CC(C)C)C(=O)N(C)[C@@H](C(C)C)C(=O)N1C	.	.	.	-1.9%[17.1 µM]	.	.
CC(=O)Nc1ccc(-c2nc3c(C)cccc3[nH]2)cc1	2.91µM*	2.51µM*	2.39µM*	-17.2%	1.58µM*	3.55µM*
Cc1ccc(S(=O)(=O)n2nc(-c3ccco3)nc2SCc2ccccc2)cc1	14.6%	18.2%	23.9µM*	8.0%	21.9%	15.8µM*
CCN(CC)C(=O)CSc1nc2ccccc2c(=O)n1Cc1ccco1	.	.	-2.9%	.	.	.
Cc1ccc2[nH]c3c(=O)n(CC(=O)N4CCN(c5ccccc5F)CC4)ncc3c2c1	.	.	0.1%	.	.	.
CCCCc1nc2cc(C(=O)N3CCN(c4nc(C)cnc4C)CC3)ccc2o1	3.9%	?	15.1µM*	.	?	.
O=C(Oc1ccccc1)n1c(=O)oc2ccc(Cl)cc21	.	.	.	1.3%	.	.
COc1c(O)ccc2c1CN1CCc3cc4c(cc3[C@@H]1C2)OCO4	.	.	.	-3.5%[7.66 µM]	.	-5.8%[9.22 µM]
COc1ccc2c(c1)c1c(c(=O)n(-c3cc(Cl)ccc3C)c(=O)n1Cc1ccc(F)cc1)n2C	.	.	-3.3%	.	.	.
COc1ccc(C=C2c3ccccc3C(=O)c3ccccc32)c(OC)c1	?	-6.2%	-4.0%	.	-24.3%	.
CCc1ccccc1NC(=O)c1cccc(NC(=O)/C=C/c2ccco2)c1	-1.8%	1.2%	3.01µM*	1.8%	?	10.8%
COc1cc2c(cc1NC(=O)Cc1ccc(C)cc1)oc1ccccc12	12.2%	20.5%	15.1µM*	1.3%	?	8.91µM*
CC(=O)c1ccc(NC(=O)NCCc2c[nH]c3ccccc23)cc1	.	.	2.1%	.	.	-4.4%
Cc1cccc(/C=C(\C#N)C(=O)Nc2ccccn2)c1	1.9%	-1.0%	?	.	0.6%	.
Cc1cc(C(=O)CSc2n[nH]c(N)n2)c(C)n1C1CC1	4.0%	12.4%	-19.5%	-4.3%	26.7%	12.5%
Cc1ccc(N=Cc2c(O)c3ccccc3oc2=O)cc1F	-1.3%	-2.2%	1.69µM*	.	13.9%	.
CCc1cc(C(=O)O)c(NC(=O)/C=C/c2ccc(OC)c(OC)c2)s1	0.3%	-4.7%	?	4.3%	-8.2%	6.6%
NC(=S)N=Nc1c(O)[nH]c2ccccc12	-2.2%	1.8%	-18.8%	-3.2%	-1.6%	-3.8%
COc1cccc(/C=C(\C#N)c2nc3ccc(C)cc3[nH]2)c1	.	.	3.38µM*	.	.	24.1%
O=C(Nc1ccc(N2CCN(C(=O)c3cccs3)CC2)c(Cl)c1)c1cccnc1	-14.4%	-0.2%	-3.7%	-2.3%	-7.4%	-26.5%
SMILES	ELG1 genotoxic	NPC1 promoter act	FLuc modulator	KinaseGlo FLuc	Rab9 promoter act	SMN2 splice enh
O=C(COc1ccccc1)Nc1nc2ccccc2[nH]1	4.47µM*	?	12µM*	-4.9%	3.55µM*	?
CCS(=O)(=O)C1=NSC2=NC(=O)/C(=C\c3ccc(OC(=O)c4ccco4)c(OC)c3)C(=N)N21	2.7%	-4.7%	21.3µM*	.	2.1%	.
Cc1ccc(C(=O)CC(=O)c2ccc(C(C)(C)C)cc2)cc1	5.9%	?	9.53µM*	1.5%	?	.
CSCCC(=O)N1CCCC(CO)(CCCc2ccccc2)C1 (stereo not drawn)	0.5%	2.1%	2.2%	.	0.9%	.
Cn1ccnc1SCC(=O)N1CCc2ccccc21	?	2.24µM*	15.1µM*	.	2.82µM*	.
CC(C)n1cc(/C=N/NC(=O)COc2cccc3cccnc23)c2ccccc21	-5.3%	-0.5%	2.69µM*	.	0.5%	.
CCOc1ccc2oc(C(=O)NCC(C)(C)CN(C)C)c(C)c2c1	12.5%	1.5%	2.4%	5.0%	10.6%	2.9%
Cc1ccc(Nc2ncccc2C(N)=O)cc1[N+](=O)[O-]	?	?	12µM*	-0.9%	3.55µM*	14.1µM*
COc1ccc(-n2ncc3c(N4CCN(c5cccc(C)c5C)CC4)ncnc32)cc1	1.5%	-9.9%	-0.1%	.	-1.1%	.
CCc1ccc(Cn2c(CNS(=O)(=O)c3ccc(Cl)s3)nc3cccnc32)cc1	.	.	-18.9%	.	.	.
CCCc1cc(C(=O)Nc2ccc(OC)cc2[N+](=O)[O-])cs1	12.0%	21.6%	12µM*	.	22.8%	.
S=C(Nc1ccc2nsnc2c1)NC1CCCCC1	-1.7%	19.5%	21.3µM*	1.1%	19.5%	?
NC(=S)N/N=C\c1ccccc1OCc1ccccc1	5.6%	-4.2%	-18.3%	1.4%	-5.8%	-15.3%
Cc1cc(NC(=O)c2ccco2)ncc1NC(=O)Cc1ccccc1	17.3%	?	16.9µM*	2.6%	3.16µM*	8.1%
Cc1ccccc1OCCSc1nc2ccc(NC(=O)c3cccc(F)c3)cc2s1	.	.	1.7%	.	.	.
CC(C)c1ccc(/C=C/C(=O)NCCCc2ccccc2)cc1	0.6%	-2.4%	?	1.0%	-3.2%	-14.9%
O=C(NCCc1ccccc1)c1cccc(Br)n1	.	.	.	-0.4%[39.9 µM]	.	.
Cc1nc2nc(-c3cccs3)cn2nc1C	?	1.41µM*	10.7µM*	?	0.501µM*	14.1µM*
Cc1ccccc1C(=O)N/N=C/c1ccccn1	25.9µM*	3.16µM*	8.49µM*	2.8%	3.98µM*	11.2µM*
O=C(N/C(=C/c1cccs1)c1nc2ccccc2[nH]1)c1ccccc1	1.2%	0.4%	-0.9%	-2.6%	5.1%	-13.8%
CCn1cc(S(=O)(=O)c2cccc(C)c2)c(=O)c2cc(F)c(N3CCCCC3C)cc21 (stereo not drawn)	.	.	1.6%	.	.	.
CN(C)c1ccc(C(=O)Nc2nc3c(s2)CCCC3)cc1	?	0.447µM*	0.239µM*	?	0.316µM*	0.631µM*
COc1cccc(NC(=S)NC(=O)/C=C/c2ccco2)c1	?	4.6%	16.9µM*	.	24.9%	.
CCCCN(CCCC)C(=O)c1cc2c(=O)n3ccccc3nc2s1	.	.	3.1%	.	.	-1.7%
CCN1C(=O)c2ccccc2S(=O)(=O)c2ccc(C(=O)NCc3ccccc3OC)cc21	.	.	0.0%	.	.	-12.7%
